D1 allo mod = D1 CRE-luciferase signal change, two-sided – cell-based, HEK293 D1, dopamine EC30, D1 allosteric modulator project, primary screen; D(1A) dopamine receptor (Homo sapiens), P21728; dopamine EC30 potentiation; actives deviate in either direction; B-score at 10 µM; 58,000 compounds, 5.9% hits; AID 641, 2007;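 active = luminescence count or its row- and column-corrected plate score outside the 99.7% band of the plate's sample wells, on either side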
FXIa inh mix = FXIa protease inhibitors in compound pools, primary screen, biochemical, 10-compound mixtures. 62,000 compounds, 0.19% hits. inhibition, % at 5 µM. AID 680, 2007. purified FXIa, fluorogenic substrate, pooled mixtures;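 note: each value is inhibition by a whole ten-compound pool holding the compound; 0% = enzyme with no mixture and 100% = wells lacking enzyme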
M1 antag = antagonists of rat M1 muscarinic receptor; CHO-M1 cells, Fluo-4 calcium, ACh EC80 antagonist mode; hits give low values; B-score at 10 µM; 64,000 compounds, 3.4% hits; AID 628, 2007;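 active = calcium fluorescence response, raw or row-and-column corrected B-score, differing from the plate sample mean either way at a set confidence level, mostly lower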
Target sequence (P08482 whole entry, looked up): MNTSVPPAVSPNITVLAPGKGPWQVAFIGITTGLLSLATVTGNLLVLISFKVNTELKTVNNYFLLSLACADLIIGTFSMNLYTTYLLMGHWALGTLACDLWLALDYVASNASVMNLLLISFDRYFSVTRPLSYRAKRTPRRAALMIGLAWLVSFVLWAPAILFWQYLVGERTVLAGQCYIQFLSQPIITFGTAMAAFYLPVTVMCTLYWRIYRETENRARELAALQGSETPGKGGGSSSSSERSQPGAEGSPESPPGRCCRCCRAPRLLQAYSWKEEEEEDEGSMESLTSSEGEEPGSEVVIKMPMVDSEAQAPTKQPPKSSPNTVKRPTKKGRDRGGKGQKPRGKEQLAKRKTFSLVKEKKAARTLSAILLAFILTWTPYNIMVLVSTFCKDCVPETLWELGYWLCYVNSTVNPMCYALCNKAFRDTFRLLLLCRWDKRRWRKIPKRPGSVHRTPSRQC
FXIIa mix inh = human factor XIIa inhibitors, primary screen, biochemical, pooled compound mixtures, fluorogenic substrate. purified FXIIa. inhibition, % at 5 µM. 62,000 compounds, 0.2% hits. AID 684, 2007;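 note: 0% = enzyme without compound and 100% = no enzyme blank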
hDAT+cocaine = changed hDAT dopamine uptake under cocaine IC80, either direction, primary screen, cocaine antagonist project, cell-based, LLC-PK1 hDAT, [14C]-dopamine uptake, MLSMR | LLC-PK1 hDAT cells, [14C]-dopamine uptake with cocaine IC80; actives deviate in either direction | 110,000 compounds, 1.3% hits | B-score at 10 µM | AID 449768, 2010;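 active = Z score or B-score, a plate-position-corrected score, falls beyond the plate's 99.7% confidence bounds, in either direction; inactive = both scores lie inside the 99.7% bounds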;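 note: scored against the spread of the other compound wells on the same plate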
M1 agonist = M1 muscarinic receptor agonists, primary screen, CHO-M1 cells, Fluo-4 calcium, agonist mode; Fluo-4 calcium fluorescence; hits give high values; B-score at 10 µM; 64,000 compounds, 3% hits; Muscarinic acetylcholine receptor M1; AID 626, 2007;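 active = fluorescence rise, raw or as B-score row- and column-corrected plate score, outside the 99.7% band of its plate's samples, either direction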
M1 ag confirm = rat M1 muscarinic receptor agonists, confirmation, CHO-M1 cells, Fluo-4 calcium, duplicate retest. shares compounds with M1 agonist. Fluo-4 calcium fluorescence, agonist mode; actives lie on both sides. fluorescence change (max-min) at 10 µM. 1,700 compounds, 19% hits. AID 1488, 2009;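 active = fluorescence change differs from the solvent-only DMSO control mean at a set confidence level in both duplicate runs; inconclusive = differs from solvent-only control mean in just one of two runs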;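 note: an EC20 dose of acetylcholine follows compound addition during the same imaging run; raw fluorescence intensity difference in instrument units with no normalization to controls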
M4 ag counter = agonist activity at rat M4 receptor, confirmation, counter-screen for M1 allosteric modulator project, cell-based, agonist mode | fluorescence change (max-min) at 10 µM | CHO M4/Gqi5 cells, Fluo-4 calcium fluorescence; actives lie on both sides | shares compounds with M1 agonist | 1,700 compounds, 9% hits | AID 1741, 2009;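 active = fluorescence change differing from the plate's solvent-only control wells at 99.7% confidence in both duplicates, whether higher or lower; inconclusive = differs from solvent controls in only one of two duplicates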
Active calls of the source: *. This is a sample that favours compounds with a hit; in the whole collection about 7.4% have one here. Cut-off read from the data, not from the text of the source, unless noted: active = inhibition above about 20% (passing the limit was not always enough); inactive = the rest.

COc1ccc(/C(O)=C2/C(=O)C(=O)N(CC3CCCO3)C2c2cccc(OC)c2)cc1 (configuration not stated) was read as D1 allo mod 0.41, FXIa inh mix 6, M1 antag 0.62, FXIIa mix inh 0, hDAT+cocaine 1.4 and M1 agonist -0.8.
O=C(NCCc1ccccc1)C1CC(c2ccccc2O)=NO1 (configuration not stated) was read as D1 allo mod -1.2, FXIa inh mix -5, M1 antag 0.37, FXIIa mix inh 3, hDAT+cocaine 0.41 and M1 agonist -0.028.
`C/C(=C\c1cc(C(=O)O)c(C)o1)CO` gave D1 allo mod -0.012, FXIa inh mix -5, M1 antag -1.3, FXIIa mix inh -11, hDAT+cocaine -0.35 and M1 agonist 1.5.
CCOc1ccccc1CNS(=O)(=O)c1ccc2[nH]c(=O)sc2c1 was read as D1 allo mod -0.0013, FXIa inh mix 7, M1 antag -0.71, FXIIa mix inh 0, hDAT+cocaine 0.28 and M1 agonist 0.98.
Screening O=C(c1ccco1)N(CCC(c1ccccc1)c1ccco1)Cc1ccc(F)cc1 (configuration not stated) returned hDAT+cocaine 0.31.
For COc1ccc(CCNc2nc(C)nc3c2oc2ccccc23)cc1OC the results were FXIa inh mix 5, M1 antag -2.3*, FXIIa mix inh 7, hDAT+cocaine 2.2, M1 agonist 18*, M1 ag confirm -0.11 and M4 ag counter inconclusive.
O=C1CC(=O)N(Cc2ccco2)C(=O)N1 was read as D1 allo mod -0.078, FXIa inh mix 3, M1 antag 0.41, FXIIa mix inh 1, hDAT+cocaine -0.35, M1 agonist 3*, M1 ag confirm inconclusive and M4 ag counter -58.
`CC(C(=O)OCc1nnc(-c2ccccc2)o1)N1C(=O)c2ccccc2C1=O` (configuration not stated) gave FXIa inh mix 9, M1 antag -0.031, FXIIa mix inh 4, hDAT+cocaine 0.065, M1 agonist -2.2*, M1 ag confirm -3.9 and M4 ag counter -31.
For COc1cc(CSc2nnnn2-c2ccc(C)cc2)cc(OC)c1OC the results were D1 allo mod -0.33, FXIa inh mix -2, M1 antag -2.5*, FXIIa mix inh -12, hDAT+cocaine 0.53, M1 agonist 5.8*, M1 ag confirm 3.5 and M4 ag counter inconclusive.
For Cc1onc(-c2ccccc2Cl)c1C(=O)NCc1ccccn1 the results were D1 allo mod 0.95, FXIa inh mix 2, M1 antag -0.18, FXIIa mix inh -22, hDAT+cocaine -0.63 and M1 agonist -0.064.
Screening Cn1c(=O)c2c(nc(SCC(=O)N3CCc4ccccc43)n2Cc2ccccc2)n(C)c1=O returned D1 allo mod -0.036, FXIa inh mix 4, M1 antag 0.9, FXIIa mix inh 5 and M1 agonist 0.33.
COC(=O)c1oc2ccccc2c1N was read as hDAT+cocaine 0.33.
For COc1ccc(S(=O)(=O)Cc2ccc(C(=O)NCCc3ccc(S(N)(=O)=O)cc3)o2)cc1 the results were D1 allo mod 0.077, FXIa inh mix -3, M1 antag -0.61, FXIIa mix inh 2, hDAT+cocaine 0.026, M1 agonist 3.8*, M1 ag confirm inconclusive and M4 ag counter -59.
Screening COCCCNC(=O)c1ccc(CS(=O)(=O)c2ccc(OC)cc2)o1 returned D1 allo mod 0.14, FXIa inh mix 1, M1 antag -0.19, FXIIa mix inh -2, hDAT+cocaine 0.21 and M1 agonist 0.28.
For COc1ccccc1N1CCN(c2ncnc3c2oc2ccccc23)CC1 the results were D1 allo mod -0.16, FXIa inh mix 10, M1 antag -1.1, FXIIa mix inh 3, hDAT+cocaine 0.97, M1 agonist 3.9*, M1 ag confirm -29* and M4 ag counter -62.
